# Measured values from ChEMBL document CHEMBL3988442, “University of Dundee, Small-Polar-MMV Screening Library” (2021).
# About 1,000 (1.4%) of roughly 69,000 compounds showed an effect of 50% or more. What follows is part of a selection rich in strong results, with near analogues and random picks from the rest.
# Test system: Leishmania donovani
# Assay: Leishmania intramacrophage assay
# Type: functional, organism-based
# Design: scale not given: in the data most compounds retested in dose-response had high values
compound,measurement,setting,value
Cc1nc(NCc2ccc(F)cc2)cc(C(=O)N2CCOCC2)n1,Percent Effect,"30.3 µM, […]",32.39%
Cc1ccc(CN2CCCC3(CCCCN3S(C)(=O)=O)C2)s1.O=C(O)C(F)(F)F (stereo not given),Percent Effect,"30.3 µM, […]",8.751%
Cn1cnnc1C1CCCN(C(=O)NCCCn2cccn2)C1 (stereo not given),Percent Effect,30 µM,24.48%
Cn1cnnc1SCc1cc2c(cc1Br)OCO2,Percent Effect,"30.3 µM, […]",-1.981%
CN(C(=O)c1cccc(OCC(F)F)n1)c1ccc2c(c1)CCO2,Percent Effect,"30.3 µM, […]",24.43%
O=C(C1SCCc2sccc21)N1CCN(CCO)CC1 (stereo not given),Percent Effect,"30 µM, 30.03 µM",-7.988%
Cc1cc(N(C)C)nc(C2(C)CCCN2C(=O)c2ccn(C)n2)n1 (stereo not given),Percent Effect,"30.3 µM, […]",1.341%
COc1ccc(OCCN(C)S(=O)(=O)N2CCOCC2)cc1,Percent Effect,"30.3 µM, […]",11%
CC(C)NC(=O)c1ccc2nnc(C3CN(C)CCN3C)n2c1.O=C(O)C(F)(F)F.O=C(O)C(F)(F)F (stereo not given),Percent Effect,"30.3 µM, […]",-3.873%
COc1c(CNCc2cccc(CN(C)C)c2)c(C)nn1C.Cl,Percent Effect,"30 µM, 30.03 µM",41.69%
COc1c(CNCc2cccc(Cn3ccnc3)c2)c(C)nn1C,Percent Effect,"30 µM, 30.03 µM",57.06%
COc1c(CNCc2cccc(C(=O)N(C)C)c2)c(C)nn1C,Percent Effect,30 µM,37.17%
COc1c(CNCc2cccc(Cn3ccnc3C)c2)c(C)nn1C.Cl,Percent Effect,30 µM,52.6%
COc1c(CNCc2ccc(C(=O)N(C)C)cc2)c(C)nn1C.Cl,Percent Effect,"30 µM, 30.03 µM",56.22%
COc1c(CNCc2ccc(Cn3ccnc3)cc2)c(C)nn1C,Percent Effect,30 µM,38.9%
COc1c(CNCc2cccc(Cn3cccn3)c2)c(C)nn1C,Percent Effect,30 µM,41.23%
COc1c(CNCc2ccccc2Cn2ccnc2)c(C)nn1C,Percent Effect,30 µM,42.31%
COc1c(CNCc2ccc(C(=O)N(C)C(C)C)cc2)c(C)nn1C,Percent Effect,30 µM,21.5%
O=C(CN1CCCC(c2ccc(C(=O)O)cc2)C1)NC1CC1 (stereo not given),Percent Effect,"30 µM, 30.03 µM",23.13%
Cc1ccc2cc(C(=O)N3CCCC3Cn3cccn3)[nH]c2c1 (stereo not given),Percent Effect,"30.3 µM, […]",22.94%
Cc1cnn(CCNCc2ccc(OCc3cccnc3)cc2)c1,Percent Effect,30 µM,27.42%
CN(C)C(=O)N1CCOCC2(CCN(c3ccccn3)C2)C1.O=C(O)C(F)(F)F (stereo not given),Percent Effect,"30 µM, 30.03 µM",18.14%
O=S1(=O)c2ccccc2C(O)CN1CCO (stereo not given),Percent Effect,"30.3 µM, […]",5.205%
CCN(CC)c1ccc2ccc(C(=O)O)cn12,Percent Effect,"30.3 µM, […]",18.9%
CCN(CC)c1ccc2ccc(C(=O)N3CCCCO3)cn12.O=C(O)C(F)(F)F,Percent Effect,"30.3 µM, […]",27.79%
Cc1nc(-c2ccc(S(=O)(=O)N3CCOCC3)cc2)co1,Percent Effect,"30.3 µM, […]",23.37%
Cc1nn(C)cc1CN1C[C@@H]2CC[C@H](C1)N(Cc1c(C)noc1C)C2=O,Percent Effect,"30.3 µM, […]",16.01%
CCCN1CCC(c2nc3ccc(-c4cccc(OC)c4)cn3n2)CC1.O=C(O)C(F)(F)F,Percent Effect,"30.3 µM, […]",66.14%
CCCN1CCC(c2nc3ccc(-c4ccccc4)cn3n2)CC1.O=C(O)C(F)(F)F,Percent Effect,"30.3 µM, […]",22.28%
CCN1CCC(c2nc3ccc(NC(C)C)cn3n2)CC1.O=C(O)C(F)(F)F,Percent Effect,"30 µM, 30.03 µM",14.23%
CN1CCC(c2nc3ccc(-c4cccc(F)c4)cn3n2)CC1.O=C(O)C(F)(F)F,Percent Effect,"30.3 µM, […]",56.26%
CCCN1CCC(c2nc3ccc(-c4ccncc4)cn3n2)CC1.O=C(O)C(F)(F)F.O=C(O)C(F)(F)F,Percent Effect,"30.3 µM, […]",22.97%
CCCN1CCC(c2nc3ccc(-c4cccc(F)c4)cn3n2)CC1.O=C(O)C(F)(F)F,Percent Effect,"30.3 µM, […]",49.02%
CN1CCC(c2nc3ccc(-c4ccccc4)cn3n2)CC1.O=C(O)C(F)(F)F,Percent Effect,"30.3 µM, […]",26.64%
CC(=O)N1CCC(c2nc3ccc(NC4CCC4)cn3n2)CC1.O=C(O)C(F)(F)F,Percent Effect,"30.3 µM, […]",40.49%
CCN1CCC(c2nc3ccc(NC4CCC4)cn3n2)CC1.O=C(O)C(F)(F)F,Percent Effect,"30.3 µM, […]",53.52%
Cc1cnn(CC2CN(CC(=O)N3CCc4ccccc43)CCO2)c1 (stereo not given),Percent Effect,"30 µM, 30.03 µM",26.31%
CCCN(C(=O)c1cnns1)C1CCCN(Cc2ccccc2)C1 (stereo not given),Percent Effect,"30.3 µM, […]",15.37%
CCn1c(C)cc(C(=O)NCc2cccc(S(=O)(=O)NC)c2)c1C,Percent Effect,"30.3 µM, […]",-2.214%
C[C@@H]1CN(CCC(=O)N(C)Cc2ccccc2)CC[C@@]1(O)C1CCC1,Percent Effect,"30.3 µM, […]",-42.91%
CN(Cc1ccccc1)C(=O)CCN1CCC2(CC1)[C@H](O)C[C@@H]2O,Percent Effect,"30.3 µM, […]",16.81%
C[C@@H]1CN(CCC(=O)N(C)Cc2ccccc2)C[C@@]1(O)C1CCC1,Percent Effect,"30.3 µM, […]",54.72%
CC(C)Nc1cccc(CC2CCN(C)C2)n1.O=CO (stereo not given),Percent Effect,"30.3 µM, […]",8.612%
Cc1noc(C)c1CC(=O)NCC(C(C)C)N1CCOCC1 (stereo not given),Percent Effect,"30.3 µM, […]",13.16%
CS(=O)(=O)N1C[C@@H]2CC[C@H](C1)N(C(=O)CCc1ccsc1)C2,Percent Effect,"30.3 µM, […]",42.41%
CC(C)C1SCC(=O)Nc2c1cnn2-c1ccc(F)cc1 (stereo not given),Percent Effect,"30.3 µM, […]",-10.63%
CC(C)C1SCC(=O)Nc2c1cnn2-c1ccc(Cl)cc1 (stereo not given),Percent Effect,"30.3 µM, […]",63.84%
COc1ccc(-n2ncc3c2NC(=O)CSC3C(C)C)cc1 (stereo not given),Percent Effect,"30.3 µM, […]",23.81%
Cc1cc(C)c(CNC(=O)N2CCCN(C(=O)C(C)C)CC2)c(C)c1,Percent Effect,"30.3 µM, […]",-55.36%
COc1cc(NC2CCS(=O)(=O)C2)ncn1 (stereo not given),Percent Effect,"30.3 µM, […]",-35.33%
O=C(NCC1CCC1)c1cccc(CN2CCS(=O)(=O)CC2)c1,Percent Effect,"30.3 µM, […]",14.97%
Cc1nn(C)c(C)c1NC(=O)c1cccc(CN2CCS(=O)(=O)CC2)c1,Percent Effect,"30.3 µM, […]",17.24%
CC(C)(C)NC(=O)c1cccc(CN2CCS(=O)(=O)CC2)c1,Percent Effect,"30.3 µM, […]",61.43%
CN1CCO[C@@H]2CN(S(=O)(=O)c3ccccc3)C[C@@H]2C1.O=C(O)C(F)(F)F,Percent Effect,"30.3 µM, […]",29.49%
OCC1CCCN1c1cc(NCCc2nccs2)ncn1 (stereo not given),Percent Effect,"30.3 µM, […]",55.11%
OCC1CCCN1c1cc(NCc2ccccn2)ncn1 (stereo not given),Percent Effect,"30.3 µM, […]",50.11%
OCC1CCCN1c1cc(NCCNc2ccccn2)ncn1 (stereo not given),Percent Effect,"30 µM, 30.03 µM",16.04%
OCC1CCCN1c1cc(NCCc2ccccn2)ncn1 (stereo not given),Percent Effect,"30.3 µM, […]",47.66%
OCC1CCCN1c1cc(NCCc2ccsc2)ncn1 (stereo not given),Percent Effect,"30.3 µM, […]",-26.43%
OCC1CCCN1c1cc(NCCNc2cccnn2)ncn1 (stereo not given),Percent Effect,"30.3 µM, […]",20.93%
NC(=O)[C@@H]1CCCN1C(=O)c1csc(-c2ccc(C(F)(F)F)cc2)n1,Percent Effect,"30.3 µM, […]",24.55%
CNC(=O)c1cc(OC)c(OC)cc1N(C)S(C)(=O)=O,Percent Effect,"30.3 µM, […]",-11.85%
COc1ccc(CCCC(=O)NCc2c(C)noc2C)cc1F,Percent Effect,"30.3 µM, […]",0.2518%
Cc1cc(C)cc(C(=O)NCc2ncnn2C)c1,Percent Effect,"30.3 µM, […]",-3.252%
COC(=O)CCNC(=O)c1nnn(-c2ccc(F)cc2)c1C1CC1,Percent Effect,"30.3 µM, […]",23.19%
COc1cccc(CNCc2ccc(F)cc2Cl)c1O,Percent Effect,"30.3 µM, […]",50.12%
COc1cccc(CNCc2ccccc2Cl)c1O,Percent Effect,"30.3 µM, […]",11.74%
COc1cccc(CNCc2ccc(F)c(Cl)c2)c1O,Percent Effect,"30.3 µM, […]",3.534%
COCCCC(=O)N(C)c1ccc(F)c(Cl)c1,Percent Effect,"30.3 µM, […]",10.71%
O=c1oc(-c2ccc(F)cc2)nn1CN1CCCCC1,Percent Effect,30 µM,11.98%
COCCNC(=O)c1sc(Nc2ccc(Cl)cn2)nc1C,Percent Effect,"30 µM, 30.03 µM",-6.179%
COCC1CN(c2ccc(C)nn2)Cc2cnn(C)c21.O=C(O)C(F)(F)F.O=C(O)C(F)(F)F (stereo not given),Percent Effect,"30.3 µM, […]",1.62%
CCc1nc2c(N3CCC4(CC3)CNC(=O)C4)ncnc2o1,Percent Effect,"30.3 µM, […]",11.46%
CCc1nc2c(N3CCC4(CC3)CC(=O)N(CC)C4)ncnc2o1,Percent Effect,"30.3 µM, […]",0.202%
CCc1nc2c(N3CCC4(CC3)CC(=O)N(CC(C)C)C4)ncnc2o1,Percent Effect,"30.3 µM, […]",71.44%
CCOCC(=O)N1CCOCC2(CCN(c3ncccn3)C2)C1.O=C(O)C(F)(F)F (stereo not given),Percent Effect,"30.3 µM, […]",-3.02%
OCCC1CN(C2CCC2)CCN1C1CCCC1 (stereo not given),Percent Effect,"30 µM, 30.03 µM",24.92%
Clc1ccccc1CCN1CCN(c2ccc3nncn3n2)CC1,Percent Effect,30 µM,7.685%
O=C(CN1CCCC(c2ccn[nH]2)C1)Nc1nncs1 (stereo not given),Percent Effect,"30.3 µM, […]",11.72%
O=C(CN1CCCC(c2ccn[nH]2)C1)Nc1nc2c(s1)CCC2 (stereo not given),Percent Effect,"30.3 µM, […]",51.08%
Cc1cc(C2CCCN(CC(=O)Nc3nc4c(s3)CCC4)C2)n[nH]1 (stereo not given),Percent Effect,"30.3 µM, […]",34.8%
O=C(CN1CCCC(c2ccn[nH]2)C1)N1CCCc2ccccc21 (stereo not given),Percent Effect,"30.3 µM, […]",-7.148%
Cc1nnc(NC(=O)CN2CCCC(c3ccn[nH]3)C2)s1 (stereo not given),Percent Effect,"30.3 µM, […]",-18.19%
O=C(CN1CCCC(c2ccn[nH]2)C1)Nc1nc2c(s1)CCCC2 (stereo not given),Percent Effect,"30.3 µM, […]",57.39%
CN(C)CCN1C(=O)CC[C@@H]2[C@H]1CCN2C(=O)c1ccc(C#N)cc1.O=C(O)C(F)(F)F,Percent Effect,"30.3 µM, […]",2.551%
Cc1ccc(CN(CCCn2ccnc2)Cc2c[nH]cn2)s1.O=C(O)CC(O)(CC(=O)O)C(=O)O,Percent Effect,"30 µM, 30.03 µM",29.23%
CCc1ccc(CN(CCCn2ccnc2)Cc2ccc(C)s2)o1.O=C(O)CC(O)(CC(=O)O)C(=O)O,Percent Effect,"30 µM, 30.03 µM",12.85%
CC(NC(=O)N(C)Cc1ccsc1)c1ccc2c(c1)OCO2 (stereo not given),Percent Effect,"30 µM, 30.03 µM",29.16%
O=C(Nc1nncs1)NC1CCOc2ccccc21 (stereo not given),Percent Effect,"30 µM, 30.03 µM",-9.341%
Cn1cc(CN2CC[C@H]3O[C@@H](COCc4cccnc4)CC[C@H]32)cn1.O=C(O)C(F)(F)F.O=C(O)C(F)(F)F,Percent Effect,"30.3 µM, […]",18.07%
O=C(COc1ccccc1)NCC1CCN(Cc2ccsc2)CC1,Percent Effect,"30.3 µM, […]",8.301%
CCCS(=O)(=O)N1C[C@@H]2CN(Cc3ccoc3)CCO[C@@H]2C1.O=C(O)C(F)(F)F,Percent Effect,"30.3 µM, […]",15.12%
Cc1ccc(OCCCC(=O)Nc2nonc2C)cc1C,Percent Effect,"30.3 µM, […]",1.215%
Cc1ccsc1CCNC(=O)CCC(=O)NC1CCCC1,Percent Effect,"30.3 µM, […]",16.22%
Cc1ncsc1-c1nc(-c2cccc(CN3CCOCC3)c2)no1,Percent Effect,"30.3 µM, […]",19.67%
Cc1nn2c(-c3snnc3C)nnc2s1,Percent Effect,"30.3 µM, […]",93.73%
Cc1nnsc1-c1nnc2sc(C(C)C)nn12,Percent Effect,"30.3 µM, […]",39.28%
Cc1nnsc1-c1nnc2sc(C3CCC3)nn12,Percent Effect,"30.3 µM, […]",11.99%
CCN1CCN(Cc2ccnc(-c3cccnc3)n2)CC1.O=C(O)CC(O)(CC(=O)O)C(=O)O,Percent Effect,"30 µM, 30.03 µM",7.725%
Cc1ncsc1C(=O)N(C)Cc1ccsc1,Percent Effect,30 µM,23.48%
